Screen size: about 1,200 compounds; about 20 (2%) were called active. About 23% were inconclusive and are not listed. Shown is part of a subset that was picked to be rich in actives. Unmarked numbers belong to inactive results. Calls follow the shape of the dose curve; as a rule, active = well fitted inhibition curve with a large enough effect; inconclusive = small, poorly fitted or top-dose-only effect; inactive = no such curve, though single readings can be large or run the other way.
What follows are compounds tested against Transcriptional regulator ERG (Homo sapiens) (UniProt P11308) (assay: qHTS for Small Molecule Inhibitors of the ERG Ets/DNA interaction: HTRF assay against cherry picks). Conditions: His-ERG Ets domain with biotin-DNA; series mostly up to 154 µM; activity change, negative = inhibition: at the top concentration.
Transcriptional regulator ERG (Homo sapiens), sequence (P11308 whole entry, looked up, the tested form may be a part): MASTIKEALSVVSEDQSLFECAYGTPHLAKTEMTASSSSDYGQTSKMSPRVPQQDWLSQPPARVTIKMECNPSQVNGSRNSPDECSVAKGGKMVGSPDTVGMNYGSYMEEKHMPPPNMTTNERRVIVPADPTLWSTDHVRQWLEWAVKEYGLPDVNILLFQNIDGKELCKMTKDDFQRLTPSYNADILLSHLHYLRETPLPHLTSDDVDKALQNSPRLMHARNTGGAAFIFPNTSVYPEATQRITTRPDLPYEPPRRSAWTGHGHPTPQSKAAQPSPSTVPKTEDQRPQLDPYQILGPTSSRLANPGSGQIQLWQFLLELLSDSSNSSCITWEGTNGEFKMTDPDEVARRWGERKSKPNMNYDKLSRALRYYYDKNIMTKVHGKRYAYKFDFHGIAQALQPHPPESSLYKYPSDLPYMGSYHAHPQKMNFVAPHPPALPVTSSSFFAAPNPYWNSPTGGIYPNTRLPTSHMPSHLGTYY
Description: The Ets family of proteins is a family of ~30 conserved transcription factors defined by the presence of an ~85 amino acid domain referred to as the Ets domain, which mediates sequence-specific DNA binding to a core DNA element GGAA/T.The Ets family member ERG has been linked to several neoplasms. […] More extensive studies of the effects of over-expression of ERG in prostate cells have recently been carried out and have shown that over-expression of ERG results in increased invasion. […] We will carry out a high throughout screen to identify inhibitors of the interaction between ERG and DNA using a fluorescence polarization (FP) assay with a His-tagged ERG Ets domain and fluorescently-labeled DNA probes to develop small molecule inhibitors of this interaction as probes to test this hypothesis and lay the groundwork for the development of targeted therapies against ERG. This is the counterscreen against the cherry picks. NIH Molecular Libraries Probe Production Network [MLPCN] NIH Chemical Genomics Center [NCGC] Grant: NS066464 PI Name: John Bushweller, University of Virgina
2 ul of protein solution (200 nM ERG domain in 300mM KCl, 50mM Tris-HCl, 1mM EDTA, 1mM DTT, pH 7.5); 20 nl Control plate and compound library plate; 2 ul of 200 nM biotin-DNA; incubate for 10 min at RT; 1 ul of anti-His antibody conjugated to the long-life fluorescent cryptate donner […] (5ng/ul) and streptavidin conjugated to the acceptor compound […] (0.2 ng/ul) mix; incubate 10 min and measure FRET (Excitation = 320 nm, Emission = 615, 665 nm).
Potency is read from the fitted curve at half-maximal effect.

SMILES	activity change, negative = inhibition [%]	Potency
CC(NC(=O)c1ccco1)c1nc(-c2ccc(C(C)(C)C)cc2)no1 (stereo not drawn)	-19.6	–
CN(C)c1ccc2c(c1)C(=NO)c1ccccc1-2	–	70.8 µM (active)
CCC(c1nnnn1Cc1ccc(F)cc1)N1CCN(C)CC1 (stereo not drawn)	-23.8	–
Nc1c2ccccc2nc2ccccc12	–	11.2 µM (active)
COc1cccc(-c2nn(C)c3sc(C(=O)NCc4ccc(OC)cc4OC)cc23)c1	1.17	–
Cc1cc(C)c(S(=O)(=O)N2CCN(C(=O)N3CCOCC3)CC2)c(C)c1	1.33	–
O=C(Cc1csc(-c2ccccc2)n1)NCc1ccc(F)cc1	-25.8	–
Cc1c(NC(=O)c2cc(-n3cnnc3)ccc2Cl)cccc1-c1nc2ccccc2s1	-29.4	–
CC(=O)Nc1ccc2c(c1)NC(=O)CC2	-12.5	–
CCc1cccc(C)c1NC(=O)CSc1nc(C)c(C)o1	-16.9	–
CCOC(=O)C(CC)Sc1ccc2nnc(-c3cccnc3)n2n1 (stereo not drawn)	-10.8	–
O=C1CCN(S(=O)(=O)c2ccc(Br)cc2)CCN1	-26.1	–
COc1cc(CCC(=O)Nc2ccc(Br)c(C(F)(F)F)c2)cc(OC)c1OC	-23.7	–
CC(=O)N1CCN(c2nnc(-c3ccccc3)c3ccccc23)CC1	2.55	–
CC(C)CCNC(=O)c1ccc2c(SCC(=O)O)c3c(nc2c1)CCCC3	-25.2	–
CCOCCn1c(CN2CCCCC2)nc2c1c(=O)n(C)c(=O)n2C	-23	–
CC1(c2ccccc2Cl)NC(=O)N(CC(=O)Nc2ccccc2OC(F)F)C1=O (stereo not drawn)	-6.9	–
CC1(C)CC(=O)C(C(O)c2ccccc2)C(C)(C)N1 (stereo not drawn)	-12.9	–
CC1CCN(S(=O)(=O)c2ccc(Cl)s2)CC1	-23	–
CSc1nc(-c2ccc(Cl)cc2)nn1C(=O)c1ccccc1	-19.6	–

SMILES	activity change, negative = inhibition [%]	Potency
Nc1ccccc1S(N)(=O)=O	-1.75	–
O=C(C[C@H]1C/C=C\CC[C@@H](Cc2ccc(F)cc2)C(=O)OC[C@H]2CCCN2C1=O)N[C@H](CO)Cc1ccccc1	-13.8	–
COC(=O)c1c(C(=O)OC)c(-c2ccc(OC)cc2)n2c1CS(=O)C2 (stereo not drawn)	-14.5	–
CCc1nn2c(=O)cc(CSCC(=O)Nc3ccccc3F)nc2s1	-2.81	–
CCc1ccc(Nc2ncnc3nc[nH]c23)cc1	-29.9	–
CCCCn1c(N)c(N(CC(C)C)C(=O)c2ccc(S(=O)(=O)N3CCC(C)CC3)cc2)c(=O)[nH]c1=O	-4.46	–
O=S(=O)(NCCNS(=O)(=O)c1ccc(F)cc1)c1ccc(F)cc1	-20.7	–
COc1ccc(-n2c(=O)c3c4c(sc3n(Cc3ccc(C(C)(C)C)cc3)c2=O)CCC4)c(OC)c1	-17.8	–
c1ccc(Oc2ncnc3ccccc23)cc1	-23.6	–
O=C(COC(=O)c1cccc(-n2cnnn2)c1)c1ccccc1	-11.8	–
CCCn1c(=O)c(C(=O)NNS(=O)(=O)c2ccc(C)cc2)c(O)c2ccccc21	-38.8	–
OC(CN1CCCCC1)Cn1c2ccccc2c2cc(Br)ccc21 (stereo not drawn)	-1.59	–
CCCCn1c(N)c(N(CCOC)C(=O)c2ccc(S(=O)(=O)N3CCCCC3)cc2)c(=O)[nH]c1=O	11.4	–
O=C(OCC(=O)c1ccc(Cl)s1)c1cncc(Br)c1	-17.7	–
CC(C)(CNC(=O)CC1C(=O)NCCN1Cc1cccc(F)c1)N1CCOCC1 (stereo not drawn)	-3.02	–
COc1ccc(NC(=O)CSc2nc(C)c3c(c2C#N)CCCC3)cc1	-22.1	–
Cc1ccc(S(=O)(=O)NC2CCCC(C(=O)O)C2)cc1 (stereo not drawn)	-6.9	–
COc1ccc(-c2cccc(NS(=O)(=O)c3cc([N+](=O)[O-])ccc3C)c2)nn1	-26.3	–
Cc1cccc(NC2(C(=O)O)CCCC2)c1	2.86	–
Cc1cc(C(=O)COC(=O)C23CC4CC(CC(O)(C4)C2)C3)c(C)n1C	-28.2	–

SMILES	activity change, negative = inhibition [%]	Potency
COC(=O)C(CCSC)NC(=O)c1cc2c(n(-c3ccccc3)c1=O)CC(C)(C)CC2=O (stereo not drawn)	-23.7	–
O=C(NCc1ccc(F)cc1F)c1cc(COc2c(F)cccc2F)on1	8.28	–
Cc1cc(C)nc(N2C(=O)CC(Cc3ccc(Cl)cc3)C2=O)n1 (stereo not drawn)	-18.5	–
Cc1cccc(NC(=O)c2ccccc2NC(=O)c2ccco2)c1	-1.8	–
COc1ccc(Nc2ncnc3sccc23)cc1OC	-22.8	–
CCN(CC(=O)Nc1ccccc1C(F)(F)F)C(=O)c1ccc(N2C(=O)CCC2=O)cc1	-29.6	–
Cc1cc(C)cc(N(C(=O)c2csnn2)C(C(=O)NC(C)(C)C)c2ccncc2)c1 (stereo not drawn)	-28.2	–
Cc1cc(C)cc(-n2ccnc2SCC(=O)Nc2ccc(C)c(Cl)c2)c1	-25.1	–
O=c1oc2ccccc2cc1-c1cn2cc(Cc3ccc(F)cc3)sc2n1	-3.08	–
Cc1nccn1C[C@@H]1CCc2c(c3ccccc3n2C)C1=O	-12.8	–
CC1(C)CC(=O)/C(=C\c2cccc([N+](=O)[O-])c2)C(C)(C)N1	-6.21	–
COc1ccc(OCCCC(=O)Nc2cccc(C(C)=O)c2)cc1	-26.7	–
Cc1nc(Nc2cccc(F)c2)c2oc3ccccc3c2n1	-29.2	–
Cc1cc(=O)oc2cc(OCC(=O)OCC(=O)Nc3ccc(C(C)C)cc3)ccc12	-4.51	–
CC(=O)c1ccc(OCc2ccc(Oc3c(Cl)cccc3[N+](=O)[O-])cc2)cc1	-23.2	–
Cc1cc(OCc2cc3c(cc2Cl)OCO3)c2c(C)cc(=O)oc2c1	-3.98	–
CN(C)CCCNc1c2ccccc2nc2ccccc12	-88.9	–
Cc1sc2nc(CSC(C)C(=O)Nc3ccc(C(N)=O)cc3)[nH]c(=O)c2c1C (stereo not drawn)	-40.4	–
